FBW7 activator: activators of human E3 ligase FBW7; AlphaScreen FBW7–phospho-cyclin E peptide binding, activator screen; normalized activity (activation), % at 26.1 µM; 650,000 compounds, 0.13% hits; AID 1259310; in the data active = normalized activity above about 1.9%;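 also: purified mutant Fbw7 with reduced substrate affinity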
TEAD-YAP block: TEAD-YAP interaction inhibition | HEK-TIYL cells, TEAD-Gal4/YAP UAS-luciferase luminescence | inhibition, % at 9.12 µM | 640,000 compounds, 1.4% hits | AID 1259422; in the data active = inhibition above about 32%;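 also: 0% = median of test compound wells and 100% = reference inhibitor wells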
MITF inh: blocks human microphthalmia-associated transcription factor. O75030. AlphaScreen MITF homodimerization, bead proximity signal. inhibition, % at 2.6 µM. 650,000 compounds, 0.91% hits. AID 1259374; in the data active = inhibition above about 50%;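 also: 0% = vehicle wells with protein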
GPR151 activ: human GPR151 activation. Q8TDV0. PathHunter beta-arrestin GPR151 cells, luminescence. activation, % at 11.2 µM. 650,000 compounds, 1% hits. AID 1508602; in the data active = activation above about 4.9%;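 also: 0% = median of compound wells and 100% = cells with positive control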
Target sequence (Q8TDV0 whole entry, looked up): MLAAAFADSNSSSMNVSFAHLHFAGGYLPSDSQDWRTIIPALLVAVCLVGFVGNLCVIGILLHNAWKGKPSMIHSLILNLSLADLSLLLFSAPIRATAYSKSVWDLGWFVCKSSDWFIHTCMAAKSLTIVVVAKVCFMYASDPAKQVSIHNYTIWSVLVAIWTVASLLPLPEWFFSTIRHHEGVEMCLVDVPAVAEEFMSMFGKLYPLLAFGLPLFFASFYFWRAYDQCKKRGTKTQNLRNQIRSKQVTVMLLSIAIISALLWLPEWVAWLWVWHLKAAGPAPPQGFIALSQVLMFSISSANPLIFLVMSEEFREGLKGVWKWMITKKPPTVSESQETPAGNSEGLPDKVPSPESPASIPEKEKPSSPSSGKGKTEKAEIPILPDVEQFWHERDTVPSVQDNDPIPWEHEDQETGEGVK
MITF inh conf: human MITF inhibition, confirmation. shares compounds with MITF inh. AlphaScreen MITF homodimerization, biotin/His-MITF beads. inhibition, % at 2.6 µM. 4,700 compounds, 16% hits;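 active = inhibition above a cutoff derived from the DMSO control wells, cut at about 28% in these data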;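 also: 0% = MITF dimer wells with DMSO only; inhibitors lower the bead chemiluminescence by keeping MITF from dimerizing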
AS interf ctr: optically interferes with AlphaScreen signal; shares compounds with MITF inh; LysRS AlphaScreen counterscreen, signal interference, triplicate; inhibition, % at 2.6 µM; 4,700 compounds, 7.6% hits;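 active = inhibition above a cutoff derived from the DMSO control wells, cut at about 30% in these data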
* hit, by the source's call; / = no result shown; ! = not confirmed by another sample. An excerpt weighted towards active compounds, which were near 3.4% of everything screened.

SMILES	FBW7 activator	TEAD-YAP block	MITF inh	GPR151 activ	MITF inh conf	AS interf ctr
CN1CCCN(Cc2ccc3c(c2)OCO3)CC1	0	-4	52*	3	2	1
Cc1cc(S(=O)(=O)NCc2ccsc2)ccc1F	1	-1	4	3	/	/
CN(CC(=O)Nc1ccc(C#N)cc1)S(=O)(=O)c1ccccc1	0	8	13	-1	/	/
O=C1CCCC2=C1C(c1ccccc1Cl)c1c([nH]c(=O)[nH]c1=O)N2 (configuration not stated)	0	8	20	1	/	/
Cc1ccc(C(C)C)c(OCC(=O)N/N=C2\CCCC(=O)C2)c1	0	2	4	2	/	/
CCCCC/C=C\C/C=C\C/C=C\C/C=C\CCCC(=O)SCC(O)CO (configuration not stated)	/	/	-14	-1	/	/
O=C(c1ccc(F)cc1)N1CCN(Cc2cccnc2)CC1	0	1	72*	-1	8	6
COCCn1c(=S)[nH]c2cc(C(=O)NC(C)C)ccc2c1=O	0	-4	5	2	/	/
N#C/C(=C\c1nn(CCO)c(N)c1C#N)c1ccc(Cl)cc1Cl	0	-2	63*	0	-6	-1
COc1cccc(C(=O)N2CCN(Cc3ccccc3OC)CC2)c1	0	-4	0	-1	/	/
Cc1ccc(C(C)C)c(OCCNCc2ccco2)c1	0	-5	55*	-1	5	9
O=C(CNCCc1ccccc1)NCc1ccc2c(c1)OCO2	1	-1	73*	0	9	14
CN(C)S(=O)(=O)c1ccc(/C(O)=C2/C(=O)C(=O)N(Cc3cccnc3)C2c2ccc(Br)cc2)cc1 (configuration not stated)	0	-12	-15	0	/	/
COc1cc(CN(C)CCN(C)C)cc([N+](=O)[O-])c1O	0	-1	56*	1	10	12
O=C(Nc1ccccc1-c1ccccc1)C1CCCN1C(=O)Nc1ccccc1 (configuration not stated)	0	7	79*	1	12	16
CCCCOc1ccc(C(=O)Nc2nc(-c3ccc(OC)c(C)c3)cs2)cc1	0	-4	64*	0	-1	13
COc1ccc(N2C(=O)C3CCCN3C2c2cc(OC)ccc2OC)cc1 (configuration not stated)	1	9	18	0	/	/
Cc1cc(Cl)ccc1OCC(=O)OCc1nnc(-c2ccccc2)o1	0	4	-2	2	/	/
COc1ccc(CN2CCN(Cc3ccccc3[N+](=O)[O-])CC2)cc1OCc1ccccc1	0	-2	82*	1	7	9
COc1ccc(C(=O)N2CCN(C3CCCC(C)C3)CC2)cc1 (configuration not stated)	0	7	52*	1	4	11
CC1(C)C2CCC1(C)C(NCC(O)COCc1ccccc1F)C2 (configuration not stated)	0	-1	65*	1	-10	-4
Fc1ccc(-c2cc(NCCCn3ccnc3)nc(-c3cccnc3)n2)cc1	-1	9	54*	0	31*	39*
Nc1nonc1-c1noc(-c2ccccc2Br)n1	0	-4	77*	-1	8	12
CC(C)(c1ccc(O)cc1)c1ccc(O)cc1	0	-4	9	-1	/	/
CCOc1cccc(C(=O)Nc2nn3c(-c4ccc(OC)c(OC)c4)nnc3s2)c1	0	5	-8	1	/	/
SMILES	FBW7 activator	TEAD-YAP block	MITF inh	GPR151 activ	MITF inh conf	AS interf ctr
O=C(Nc1c2c(nn1-c1cccc(Cl)c1)CSC2)c1ccc(Br)o1	0	8	53*	1	2	-2
O=P(O)(O)O[C@@H]1[C@H](O)[C@H](O)[C@@H](OP(=O)(O)O)[C@H](OP(=O)(O)O)[C@H]1O	/	/	54*!	3	4	2
CCOC(=O)C(C)(N)Cc1ccc(O)c(O)c1 (configuration not stated)	0	3	15	3	/	/
CCOC(=O)N1CCN(S(=O)(=O)c2ccc(C(=O)Nc3ccc(-c4nc5ccc(C)cc5s4)cc3)cc2)CC1	0	-4	53*	0	-22	-2
COC(=O)C(C)N1C(=O)S/C(=C/c2ccc(Cl)cc2)C1=O (configuration not stated)	0	-16	-2	0	/	/
CC(C)=CCN1CCN(Cc2cc3ccccc3o2)CC1CCO (configuration not stated)	0	9	9	-2	/	/
C=CCn1c(CNC(=O)c2ccc(OC)cc2)nnc1SCC(=O)c1ccccc1	0	-13	-13	1	/	/
COc1ccccc1-n1c(=S)sc2c(=O)n(-c3ccccc3)c(SCc3ccccc3F)nc21	0	1	9	-1	/	/
COc1ccc(OC)c(CN2CCN(Cc3ccc(Br)cc3)CC2)c1	0	-3	77*	-1	0	-1
COc1ccc(CN2CCN(Cc3ccc4c(c3)OCO4)CC2)c(OC)c1OC	0	6	79*	1	10	15
Oc1c(C2CCCCC2)cccc1C1CCCCC1	0	4	60*	2	0	11
COc1cc(N)c2nccc(C)c2c1OC	0	-4	97*	-1	119*	59*
CC(C)(C)C(=O)Nc1nnc(SCC(=O)NO)s1	0	-22	10	-2	/	/
COc1cccc(CNC(=O)CCC2CCCN(c3ncccn3)C2)c1 (configuration not stated)	0	10	13	1	/	/
C=CCNS(=O)(=O)c1ccccc1C(F)(F)F	0	1	3	1	/	/
FC(F)(F)c1ccccc1CN1CCN(Cc2ccncc2)CC1	0	4	71*	1	-1	-4
CCOc1ccccc1NC(=S)NNC(=O)c1ccccn1	-2	16	114*	0	117*	100*
COc1ccccc1CN1CCN(C(=O)c2ccccc2)CC1	0	8	60*	0	6	7
CCCCSC1=C(C#N)C(c2cccc([N+](=O)[O-])c2)C(C(C)=O)=C(C)N1 (configuration not stated)	0	-6	63*	1	-9	3
COc1ccc(/C=N/N=C(/N)SC)cc1	1	-19	18	-3	/	/
O=C(/C=C/c1ccco1)/C=C/c1ccco1	0	9	68*	1	77*	97*
Cc1ccc(CN2CCN(C3CCCCCC3)CC2)cc1	0	3	69*	-1	11	23
O=S(=O)(c1ccc2ccccc2c1)N1CCN(Cc2ccccc2C(F)(F)F)CC1	0	-5	11	1	/	/
Nc1nc2c(s1)CCCC2	0	2	3	-1	/	/
COc1ccccc1NC(=O)N1CCCC1C(=O)NCc1ccccc1Cl (configuration not stated)	0	-2	73*	-1	-3	9
Cc1ccc(NC(=O)CSc2nnc(C)s2)c(C)c1	0	-11	-3	0	/	/
Cc1cc(NC(=O)C(C)N2CCCC2)no1 (configuration not stated)	1	-4	-18	-1	/	/
